In PubChem BioAssay (NCI):
This is part of a sample that, as a whole, favours compounds with a hit. Of some 83,000 tested, about 20% had one in any assay.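 The test compound was applied at a single concentration to cells in 96-well plates for 48 hours, and percent growth was recorded.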 Unmarked numbers belong to inactive results. Active and inactive are the calls of the source. Rule for the calls: active = growth percent below 10; inactive = the rest.

These molecules were tested on IGROV1 ovarian (assay: NCI-60 one-dose screen, 48 h (100 = growth as untreated, 0 = no growth, -100 = all killed)). Settings: 10 µM unless noted.

Row | SMILES | growth
1 | CCCn1cnc2c(c1=N)C(c1ccc(Cl)cc1)c1sc3c(CC)cccc3c1O2 (configuration not stated) | 18.4%
2 | Cc1ccc(C2=Nn3c(nnc3-c3ccccc3)SC2)cc1 | 49.5%
3 | Cc1ccc2sc3c(c2c1)OC(N)=C(C#N)C3c1ccc(Cl)cc1 (configuration not stated) | 65.2%
4 | Cc1ccc(NC(=O)N[C@@H](Cc2cc(F)cc(F)c2)C(=O)NC2C(=O)N3C[C@H](O)C[C@H]3C(=O)N3CCCC[C@H]3C(=O)N[C@@H](CO)C(=O)N3C[C@H](C)C[C@H]3C(=O)O[C@H]2C)c(F)c1 (some centres not stated) | 60.6%

These molecules were tested on OVCAR-3 ovarian in the same assay as above. Settings: 10 µM unless noted.

Row | SMILES | growth
5 | O=S(=O)(Nc1ccc2c(c1)OCO2)c1ccc(-c2cnc(C3CC3)o2)cc1 | 7.46% (active)
6 | O=S(=O)(Nc1ccc(I)cc1Cl)c1ccc(-c2cnc(C3CC3)o2)cc1 | -10.4% (active)
7 | C=C(C=O)[C@@H]1CC[C@]2(CO)CC[C@]3(C)[C@H](CC[C@@H]4[C@@]5(C)CCCNC(C)(C)[C@@H]5CC[C@]43C)[C@@H]12 | 3.49% (active)
8 | C=CCn1c(SCC(=O)Nc2ccc(C(=O)/C=C/c3cccc([N+](=O)[O-])c3)cc2)nnc1-c1c[nH]c2ccccc12 | 99.8%
9 | CNC(=O)c1c(NC(=O)c2cccc(C(F)(F)F)c2F)sc2c1CCC(=O)C2 | 12.5%
10 | COc1ccc(C2c3sc4c(C)cccc4c3Oc3nc(CC(=O)Nc4ccccc4)[nH]c(=O)c32)cc1 (configuration not stated) | 93.9%
11 | CCN1CCN(C(=O)[C@]23CCC(C)(C)C[C@H]2C2=CC[C@@H]4[C@@]5(C)Cc6c([nH]c7ccccc67)C(C)(C)[C@@H]5CC[C@@]4(C)[C@]2(C)CC3)CC1 | 106%
12 | CCn1c(SCC(=O)Nc2cccc(C(=O)/C=C/c3ccc(C)cc3)c2)nc2ccccc2c1=O | 43.9%
13 | CN1c2ccccc2Sc2cc(C=C(C#N)C#N)ccc21 | 106%
14 | N#Cc1cccc(/C(N)=N/C(N)=N/c2nc3ccccc3s2)c1 | 20.6%
15 | NS(=O)(=O)c1ccc(Nc2nc(N/N=C/c3c[nH]c4ccccc34)nc(Nc3ccccc3)n2)cc1 | 26.7%
16 | O=C(Nc1cccc(Cl)c1)Nc1nc2ccc([N+](=O)[O-])cc2o1 | -13.9% (active)
17 | COc1cc2nc(Cl)nc(Nc3cccc(C4=Nc5c(N)nc(N)nc5NC(c5ccc(Br)cc5)C4)c3)c2cc1OC (configuration not stated) | 72.6%
18 | O=S(=O)(NCCNc1nccc(-n2cnc3ccccc32)n1)c1ccc(Br)cc1 | 103%
19 | COc1cc(OC)cc(C(=O)Nc2sc3c(c2C(N)=O)CCC(=O)C3)c1 | 14.8%
20 | COc1cccc2cc(-c3cc4ccccc4[nH]3)/c(=N\NC(=O)c3ccc(Cl)cc3)oc12 | 14.7%
21 | CC(C)(C)c1ccc(CC(=O)Nc2sc3c(c2C(N)=O)CCC(=O)C3)cc1 | -36% (active)
22 | COc1cc(-c2nn(C(C)(C)C)cc2-c2ccnc(NCCCNS(=O)(=O)c3ccc(F)cc3)n2)ccc1Cl | 90.7%
23 | CCCn1cnc2c(c1=N)C(c1ccc(F)cc1)c1sc3c(CC)cccc3c1O2 (configuration not stated) | -10.2% (active)
24 | COc1ccc(-n2c(/C=C3\C(=O)Nc4ccccc43)ccc2CO)cc1 | 114%
25 | N#Cc1ccccc1Cn1c2nc(=N)c3ccccc3c-2nc2ccccc21 | -5.06% (active)
26 | COc1cc2nc(Cl)nc(Nc3cccc(C4=Nc5c(N)nc(N)nc5NC(c5ccc(F)cc5)C4)c3)c2cc1OC (configuration not stated) | 61%
27 | CCn1c2ccccc2c2cc(-n3nncc3-c3ccccc3)ccc21 | 4.2% (active)
28 | CCCn1cnc2c(c1=N)C(c1ccc(Cl)cc1)c1sc3c(CC)cccc3c1O2 (configuration not stated) | 6.2% (active)

What follows are molecules tested on HS 578T breast in the same assay as above. Settings: 10 µM unless noted.

Row | SMILES | growth
29 | COc1cc(OC)c(S(N)(=O)=O)cc1C(C)=O | 112%
30 | O=S(=O)(Nc1ccc2c(c1)OCO2)c1ccc(-c2cnc(C3CC3)o2)cc1 | 45.5%
31 | COc1cccc2c1CN(C(=O)c1ccc(O)c(C(=O)N3Cc4ccc(OCCC[P+](c5ccccc5)(c5ccccc5)c5ccccc5)cc4C3)c1)C2 | 49.5%
32 | C=C(C=O)[C@@H]1CC[C@]2(CO)CC[C@]3(C)[C@H](CC[C@@H]4[C@@]5(C)CCCNC(C)(C)[C@@H]5CC[C@]43C)[C@@H]12 | 71.8%
33 | COc1ccc(C2c3sc4c(C)cccc4c3Oc3nc(CC(=O)Nc4ccccc4)[nH]c(=O)c32)cc1 (configuration not stated) | 87.8%
34 | COCCNc1ccc2ncc(C#Cc3cncc(C(=O)Nc4ccc(CN5CCN(C)CC5)c(C(F)(F)F)c4)c3)n2n1 | -33.9% (active)
35 | CCN1CCN(C(=O)[C@]23CCC(C)(C)C[C@H]2C2=CC[C@@H]4[C@@]5(C)Cc6c([nH]c7ccccc67)C(C)(C)[C@@H]5CC[C@@]4(C)[C@]2(C)CC3)CC1 | 87.1%
36 | CCn1c(SCC(=O)Nc2cccc(C(=O)/C=C/c3ccc(C)cc3)c2)nc2ccccc2c1=O | 101%
37 | CN1c2ccccc2Sc2cc(C=C(C#N)C#N)ccc21 | 89.3%
38 | N#Cc1cccc(/C(N)=N/C(N)=N/c2nc3ccccc3s2)c1 | 23%
39 | N#C/C(=C\c1ccc(-c2ccc(Cl)cc2Cl)o1)c1ccc(F)cc1 | 89.9%
40 | O=C1/C(=C/C=C/c2ccco2)SC(=S)N1C1CCCCC1 | 101%
41 | O=C(Nc1cccc(Cl)c1)Nc1nc2ccc([N+](=O)[O-])cc2o1 | 36.4%
42 | COc1cccc(C(=O)Nc2cccc(C#Cc3cccc4[nH]nc(N)c34)c2)c1 | 66.4%
43 | COc1cc(OC)c(S(N)(=O)=O)cc1C(=O)/C=C/c1ccc(Cl)cc1 | 13.2%
44 | COc1cc2nc(Cl)nc(Nc3cccc(C4=Nc5c(N)nc(N)nc5NC(c5ccc(Br)cc5)C4)c3)c2cc1OC (configuration not stated) | 79.8%
45 | CC1=N[C@@H]2CN(C(=O)OC(C)(C)C)C[C@@H]2n2c1cc1ccccc1c2=O | 101%

Row | SMILES | growth
46 | O=S(=O)(NCCNc1nccc(-n2cnc3ccccc32)n1)c1ccc(Br)cc1 | 85.7%
47 | Cc1cc(-c2ccc(Cl)cc2)n(Cc2nnc(SCC(=O)Nc3ccc(S(N)(=O)=O)cc3)n2C2CCCCC2)n1 | 100%
48 | COc1cc(OC)cc(C(=O)Nc2sc3c(c2C(N)=O)CCC(=O)C3)c1 | 23.7%
49 | COc1cccc2cc(-c3cc4ccccc4[nH]3)/c(=N\NC(=O)c3ccc(Cl)cc3)oc12 | 77%
50 | CC(C)(C)c1ccc(CC(=O)Nc2sc3c(c2C(N)=O)CCC(=O)C3)cc1 | 33.6%
51 | c1cn2c(ccc3nc(-c4cn[nH]c4)c4c(c32)CCCC4)n1 | 31.5%
52 | COc1cc(-c2nn(C(C)(C)C)cc2-c2ccnc(NCCCNS(=O)(=O)c3ccc(F)cc3)n2)ccc1Cl | 81%
53 | Clc1nc2ccccc2nc1-c1nnc(C2CCCCC2)o1 | 92.8%
54 | CCCn1cnc2c(c1=N)C(c1ccc(F)cc1)c1sc3c(CC)cccc3c1O2 (configuration not stated) | 16.5%
55 | COc1ccc(-n2c(/C=C3\C(=O)Nc4ccccc43)ccc2CO)cc1 | 106%
56 | N#Cc1ccccc1Cn1c2nc(=N)c3ccccc3c-2nc2ccccc21 | 97.8%
57 | COc1cc2nc(Cl)nc(Nc3cccc(C4=Nc5c(N)nc(N)nc5NC(c5ccc(F)cc5)C4)c3)c2cc1OC (configuration not stated) | 86.1%
58 | CCn1c2ccccc2c2cc(-n3nncc3-c3ccccc3)ccc21 | 19.3%
59 | CCCn1cnc2c(c1=N)C(c1ccc(Cl)cc1)c1sc3c(CC)cccc3c1O2 (configuration not stated) | 4.18% (active)
60 | Cc1ccc(C2=Nn3c(nnc3-c3ccccc3)SC2)cc1 | 19.6%
61 | Cc1ccc2sc3c(c2c1)OC(N)=C(C#N)C3c1ccc(Cl)cc1 (configuration not stated) | 78.3%
62 | Cc1ccc(NC(=O)N[C@@H](Cc2cc(F)cc(F)c2)C(=O)NC2C(=O)N3C[C@H](O)C[C@H]3C(=O)N3CCCC[C@H]3C(=O)N[C@@H](CO)C(=O)N3C[C@H](C)C[C@H]3C(=O)O[C@H]2C)c(F)c1 (some centres not stated) | 40.1%
